High-throughput results: PubChem BioAssay, several laboratories
SSB-PriA inh: blocks PriA binding to SSB C-terminal tail; AlphaScreen SSBct-PriA binding, biotinylated peptide; inhibition, % at 33 µM; 430,000 compounds, 0.6% hits; AID 1272365; in the data active means inhibition mostly above about 37%, no sharp cut-off; inactive means mostly below about 20%;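 further: plate controls were negative control peptide for no effect and reference peptide for full effect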
BoNT A protease: blocks Botulinum neurotoxin A light chain protease; multiplex microsphere protease substrate cleavage, flow cytometry; inhibition, % at 10 µM; 360,000 compounds, 0.17% hits; further: plate controls were buffer without enzyme for full effect and enzyme alone for no effect
Anthrax LF prot: inhibitors of Bacillus anthracis lethal factor protease; AID 588501; multiplex microsphere protease cleavage assay, LF; P15917; inhibition, % at 10 µM; 360,000 compounds, 0.12% hits; further: plate controls were buffer without enzyme for full effect and enzyme alone for no effect
Bead autofluor: compound fluorescence in toxin protease inhibitor counterscreen; compound autofluorescence counterscreen, microsphere flow cytometry; stronger effect = higher value; fluorescence intensity (concentration not given with the values); 360,000 compounds, 3.1% hits; AID 624483; in the data active means fluorescence intensity above about 16000; inconclusive means no clear call, values can overlap the other calls
BoNT F protease: inhibitors of Botulinum neurotoxin F light chain protease; inhibition, % at 10 µM; 360,000 compounds, 0.22% hits; Multiplex microsphere protease cleavage assay, flow cytometry; in the data active means inhibition above about 35%, passing the limit was not always enough; inconclusive means no clear call, values can overlap the other calls; further: plate controls were buffer without enzyme for full effect and enzyme alone for no effect
An asterisk follows results filed as active; ? = inconclusive; / = no result shown; ! = repeats disagree. An excerpt weighted towards active compounds, which were near 3.1% of everything screened. Unless noted, no stated cut-off is given here; in the data, active means inhibition above about 30%; inconclusive means no clear call, values can overlap the other calls; inactive means below that.

SMILES	SSB-PriA inh	BoNT A protease	Anthrax LF prot	Bead autofluor	BoNT F protease
O=C(NCCNc1cc(-n2cccc2)ncn1)c1c(F)cccc1Cl	7	/	/	/	/
COc1ccc(C(=O)c2ccccc2)c(O)c1	-26	-1	-2	23016*	-3
CCOC(=O)NC1(C(F)(F)F)C(=O)N(Cc2ccccc2)C2=C1C(=O)CC(C)(C)C2 (stereo not given)	-6	-4	-4	25964*	-8
COC(=O)c1sccc1S(=O)(=O)NCc1cnn2ccccc12	-6	/	/	/	/
COc1ccc2cc(C(c3nnnn3C3CCCC3)N3CCc4ccccc4C3)c(=O)[nH]c2c1 (stereo not given)	10	2	2	9920	-4
COc1ccc(-c2oc3ccc(OC)cc3c2C(=O)Nc2ccccc2Cl)cc1	-9	/	/	/	/
COc1cc(OC)cc(C(=O)NCC(c2ccc(N(C)C)cc2)N2CCN(C)CC2)c1 (stereo not given)	-7	/	/	/	/
CC1(C)Cc2cccc(OCc3ccc(C(=O)NCc4ccco4)cc3)c2O1	-10	/	/	/	/
COC(=O)CNC(=O)/C=C/c1ccc(OC)cc1	-6	0	-6	19785*	-1
Cc1ccc(CNC(=O)c2ccc(C#CC(C)(C)O)s2)cc1	-14	?	-2	22677*	-6
COc1cccc(N2C(=O)N(CC(=O)NCc3ccccc3)c3ccccc3S2(=O)=O)c1	-7	/	/	/	/
C=CCn1c(N)c(C(=O)NCCC2=CCCCC2)sc1=S	18	-1	-5	16404*	-4
CCC(=O)N1CCCc2cc(NS(=O)(=O)c3ccc(OCC(C)C)cc3)ccc21	12	/	/	/	/
COc1ccc(CCNC(=S)NC(=O)c2ccccc2)cc1OC	13	-1	0	23568*	0
Nc1nc(N)nc(-c2ccccc2)n1	-8	0	0	3065	6
CC(=O)Nc1ccc(NC(=O)Cn2cccc(-c3nc(-c4ccccc4)no3)c2=O)cc1	-11	/	/	/	/
Cc1nc(NCc2ccco2)[nH]c(=O)c1CCC(C)C	-3	3	1	21901*	5
Nc1ncnc(N/N=C\c2ccc(O)cc2)c1[N+](=O)[O-]	11	/	/	/	/
N#Cc1nc(-c2ccco2)oc1N1CCN(c2cccc(Cl)c2)CC1	50*	2	-10	9130	-5
COc1cccc2cc(C(=O)N3CCN(c4cc(-n5cncn5)ncn4)CC3)oc12	-6	/	/	/	/
CCCn1nnc(NC(=O)c2cc3ccccc3o2)n1	-5	-1	1	11525	-13
COc1ccc(Cl)cc1NC(=O)Cn1cc(OCc2ccc(F)cc2)c(=O)cc1CO	7	/	/	/	/
CC(C)c1ccc(NC(=O)C2CC(=O)N(C(C)C)C2)cc1 (stereo not given)	-2	0	8	4324	?
COc1ccc(-n2nc(C(=O)NCC(=O)NCc3ccco3)c3ccccc3c2=O)cc1Cl	-11	1	-4	21931*	2
CCCCOc1ccc(C(=O)NC)cc1	2	0	-5	2541	0
SMILES	SSB-PriA inh	BoNT A protease	Anthrax LF prot	Bead autofluor	BoNT F protease
CCn1cc(C(=O)N2CC(C)CC(C)C2)c(=O)c2cc(S(=O)(=O)N3CCOCC3)ccc21 (stereo not given)	4	-2	1	24578*	-4
CCOC(=O)N1CCN(c2cc3nccnc3cc2F)CC1	-9	?	0	22764*	-6
CCOc1ccc(S(=O)(=O)Nc2ccc(Nc3ccc(-n4cccn4)nn3)cc2)cc1	70*	/	/	/	/
Cn1c2c(c(=O)n(C)c1=O)C(c1cccc(F)c1)C1=C(CC(C)(C)CC1=O)N2 (stereo not given)	0	/	/	/	/
O=C(Cn1cccn1)Nc1cccc(-c2csc(Nc3ccccc3F)n2)c1	-5	/	/	/	/
Cc1cc(NC(=O)c2cnn3c(C(F)(F)F)cc(-c4ccc(Br)cc4)nc23)no1	12	0	-1	23282*	-1
COc1cccc(/C=N/NC(=O)CC2C(=O)NN=C2C)c1O (stereo not given)	/	1	-3	20430*	-1
COc1cccc(C(=O)C2CN(c3ccccc3)CC2c2ccc(Cl)cc2)c1 (stereo not given)	-31	-2	-4	21602*	-5
CCCOc1ccc(C2C(=O)N(C3CCCCC3)CC(=O)N2CCCOCC)cc1OC (stereo not given)	3	1	-4	22919*	-1
O=C(O)c1ccc2nc(CO)[nH]c2c1	-14	0	-3	3875	2
Cc1ccc(-n2nc3c(c2NC(=O)c2ccc(S(=O)(=O)N4CCOCC4)cc2)CSC3)c(C)c1	-17	1	-2	11803	9
COc1ccc(N2C(=O)CCC(C(=O)c3ccccc3)=C2C)cc1	-18	?	-2	19774*	8
O=[N+]([O-])c1nn(-c2ccc3c(c2)OCCO3)n(O)c1=Nc1ccc(Cl)cc1	21	0	-2	5533	-7
Nn1c(COc2ccccc2)nnc1SC(F)F	0	0	-3	23749*	-2
Cc1nnc2ccc(OCCNS(=O)(=O)c3ccc4c(c3)OCCO4)nn12	-15	/	/	/	/
CC(=O)Nc1ccc(NC(=O)Cn2nc(-c3cccs3)ccc2=O)cc1	-19	/	/	/	/
COc1ccc(C(=O)NCc2cccnc2)cc1OC	-16	1	0	22834*	-2
COc1cccc(N2CCN(c3c4c(nc5ncnn35)CCC4)CC2)c1	7	4	0	22408*	3
CC(C)=CC(=O)NCc1c(Cl)cccc1-n1cccc1	-3	-2	-1	24294*	-4
Clc1ccc(-c2nnsc2SCc2ccccc2)cc1	-17	-2	-2	22947*	-7
CSc1ccccc1NC(=O)c1ccc(S(=O)(=O)Nc2cccnc2)o1	7	/	/	/	/
COc1ccc(-c2csc(C)n2)cc1OC	-13	0	-3	23023*	4
COc1cccc(NC(=O)c2cc(-c3cccnc3)nc3c(Cl)cccc23)c1	-10	2	-2	15951	1
CN1CCC(OC(=O)c2ccco2)CC1	-14	-1	-2	4480	-1
CCC(C)NC(=O)CCNS(=O)(=O)c1ccc(Br)cc1 (stereo not given)	1	4	-4	21722*	2
SMILES	SSB-PriA inh	BoNT A protease	Anthrax LF prot	Bead autofluor	BoNT F protease
C[C@](O)(CNC(=O)c1noc2c1CCCC2)c1cc2ccccc2o1	-12	/	/	/	/
Cc1nnc(-c2cnn(-c3ccccc3)c2N)n1Cc1cccc(C(F)(F)F)c1	-5	0	1	6402	-1
COc1cccc(/C=c2/s/c(=C(\C#N)C(=O)N3CCOCC3)n(-c3ccccc3)c2=O)c1	/	?	-7	20549*	5
O=S(=O)(c1ccc(N2CC=C(c3ccccc3)CC2)nc1)N1CCCC1	0	?	-1	24332*	-6
COc1ccccc1NC(=O)CSc1nnnn1-c1ccc(C(=O)O)cc1	1	-1	-3	4510	-4
COc1ccc(NC(=O)COC(=O)CC23CC4CC(CC(C4)C2)C3)c([N+](=O)[O-])c1	66*	0	0	2036	-3
O=C(Cn1ccn(-c2cccc(Cl)c2)c(=O)c1=O)NCCC1=CCCCC1	-10	/	/	/	/
ON=C1c2ccccc2-c2ccccc21	-6	-2	1	3753	3
NS(=O)(=O)c1ccc(CCNC(=O)c2csc3nc(-c4ccccc4)cn23)cc1	0	/	/	/	/
CCn1c(=O)cc(OCC(=O)Nc2cc(C)ccn2)c2ccccc21	-5	0	-1	22556*	1
NC(=O)c1sc2nnc(-c3ccccc3)c(-c3ccccc3)c2c1N	-2	-56	-44	17320*	?
